Experimental data from PubChem BioAssay.
Measured potencies and affinities stand elsewhere. Results filed as inconclusive are left out. Active and inactive are the calls of the source.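 The calls were made as follows, unless noted: active = a dose-response fit showing signal loss, with half-maximal concentration no higher than twice the top tested dose; inconclusive = flat fit between 30% and 70% signal loss, or poor fit; inactive = the rest.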

How the values were obtained:
[1] = fungal growth arrest, C. neoformans – Alamar Blue, cherry-picks, dose response (AID 686998;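 active = falling signal with fitted half-maximal potency no higher than twice the top valid tested dose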)
[2] = C. neoformans lysis by adenylate kinase leakage – AK release luminescence, cherry-picks, dose response (AID 687000;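 active = fitted dose curve reaches 40% lysis signal rise at or below the highest valid concentration tested for that sample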;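 also: luminescent detection of adenylate kinase leaking from lysed yeast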)
[3] = viability loss in HepG2 hepatoma cells – cell-based, cherry-picks, set 2, cytotoxicity control, dose response (AID 687002)
[4] = viability loss in HeLa cells – cell-based, ATP luminescence, cherry-pick samples, cytotoxicity control, dose response (AID 687004;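 active = a fitted half-maximal concentration no higher than twice the top valid tested dose, with signal falling as cells die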)

Measured: outcome

CC=Cc1ccc2n(c1=O)C[C@H]1[C@H](CO)[C@@H](C(=O)N3CCc4ccccc4C3)N(C(=O)C3CC3)[C@@H]21 (mixture of isomers)
inactive: [1] | [2] | [3]

CC(C)NC(=O)Nc1ccc2c(c1)C(=O)N([C@@H](C)CO)C[C@H](C)[C@@H](CN(C)Cc1ccc3c(c1)OCO3)OCCCC[C@@H](C)O2
inactive: [1] | [2] | [3]

CCNC(=O)Nc1ccc2c(c1)C(=O)N(C)[C@H]1CC[C@H](CC(=O)Nc3ccccc3F)O[C@@H]1CO2
inactive: [1] | [2] | [3]

COc1cccc(-c2cn(CC[C@@H]3CC[C@@H](NC(C)=O)[C@H](CO)O3)nn2)c1
inactive: [1] | [2] | [3]

CS(=O)(=O)c1ccc(-c2cnc3c(NC=O)cc(-c4ccsc4)cn23)cc1
inactive: [1] | [2] | [3]

CCOc1ccc(C(=O)NC(=S)Nc2ccccc2N2CCC(C)CC2)cc1[N+](=O)[O-]
inactive: [1] | [2] | [3]

C[C@@H]1CN([C@H](C)CO)S(=O)(=O)c2ccc(C#Cc3ccc(F)cc3)cc2O[C@H]1CN(C)C(=O)NC1CCCC1
inactive: [1] | [2] | [3]

C[C@H]1CN([C@@H](C)CO)S(=O)(=O)c2ccc(C#Cc3ccccn3)cc2O[C@@H]1CN(C)Cc1ccccc1
inactive: [1] | [2] | [3]

COc1ccc(N(CC(=O)NCCSCc2ccc(C)cc2)S(=O)(=O)c2ccccc2)cc1
inactive: [1] | [2] | [3]

CNC(=O)C[C@H]1CC[C@H]2[C@@H](COc3ccc(NC(=O)Nc4cccc(C#N)c4)cc3C(=O)N2C)O1
inactive: [1] | [2] | [3]

COc1ccccc1C(=O)Nc1ccc2c(c1)OC[C@H](C)N(C(C)=O)C[C@H](C)[C@H](OC)CN(C)C2=O
inactive: [1] | [2] | [3]

C[C@@H]1CN([C@H](C)CO)C(=O)c2cccc(NC(=O)Nc3ccccc3)c2O[C@@H]1CN(C)Cc1ccc(Cl)c(Cl)c1
inactive: [1] | [2] | [3]

CCCN1CCCC[C@H]1C(=O)Nc1c(C)cccc1C
inactive: [1] | [2] | [3]

COc1cccc(S(=O)(=O)Nc2ccc3c(c2)OC[C@H](C)NC[C@@H](C)[C@H](OC)CN(C)C3=O)c1
inactive: [1] | [2] | [3]

Cc1cccc(C)c1NC(=O)CNC(=O)C1CCCC1
inactive: [1] | [2] | [3] | [4]

C[C@@H](NC(=O)C[C@H]1CC[C@@H](NC(=O)Cc2ccccn2)[C@@H](CO)O1)c1ccccc1
inactive: [1] | [2] | [3] | [4]

O=C(O)C/C(=C\c1cccc(NC(=O)c2ccccc2Cl)c1)c1nc2ccccc2s1
inactive: [1] | [2] | [3] | [4]

C[C@@H]1CN([C@@H](C)CO)C(=O)c2cccc(N(C)C)c2O[C@H]1CN(C)C(=O)Nc1ccc(C(F)(F)F)cc1
inactive: [1] | [2] | [3] | [4]

CCCNC(=O)N1[C@@H](CO)[C@@H](c2ccc(-c3ccccc3)cc2)[C@@H]1CNC(C)=O
inactive: [1] | [2] | [3] | [4]

O=C(NC1CCCCC1)N[C@@H]1CC[C@@H](CCNS(=O)(=O)c2ccc(Cl)cc2)O[C@H]1CO
inactive: [1] | [2] | [3] | [4]

Cc1ccc(NC(=O)[C@H](C)NC(=O)C2CCN(C(=O)[C@@H](N)CC(C)C)CC2)cc1
inactive: [1] | [2] | [3] | [4]

CO[C@@H]1CN(C)C(=O)c2ccc(NC(=O)C3CC3)cc2OC[C@H](C)N(C(=O)c2ccncc2)C[C@H]1C
inactive: [1] | [2] | [3] | [4]

Cc1ccc(C2=NN(C(=O)c3ccc(Br)o3)C(c3ccc(C)cc3)C2)cc1 (stereo not given)
inactive: [1] | [2] | [3] | [4]

CO[C@@H]1CN(C)C(=O)c2cc(NS(=O)(=O)C3CCCCC3)ccc2OC[C@H](C)NC[C@@H]1C
inactive: [1] | [2] | [3] | [4]

Cc1ccc(C)c(NC(=O)C2CCCN2C(=O)NC2CCCCC2)c1 (stereo not given)
inactive: [1] | [2] | [3] | [4]

CN1CCN(C(=O)C[C@@H]2CC[C@H]3[C@@H](COC[C@H](O)CN3C(=O)Cc3ccccc3)O2)CC1
inactive: [1] | [2] | [3] | [4]

COCC(=O)Nc1ccc2c(c1)C(=O)N(C)C[C@@H](OC)[C@H](C)CN(Cc1ccccc1)[C@@H](C)CO2
inactive: [1] | [2] | [3] | [4]

COc1ccc(-n2ncc3c(SCC(=O)N4CCN(c5ccccc5OC)CC4)ncnc32)cc1
inactive: [1] | [2] | [3] | [4]

COc1cc(CNC(C)(C)C)ccc1OCC(=O)NC(C)(C)C
inactive: [1] | [2] | [3] | [4]

O=C(Cc1ccccc1)N[C@H]1C=C[C@@H](CC(=O)N2CCOCC2)O[C@H]1CO
inactive: [1] | [2] | [3] | [4]

O=C1CCC(C(=O)Nc2ccc(Cl)cc2)N1 (stereo not given)
inactive: [1] | [2] | [3] | [4]

CC(C)NC(=O)N(C)C[C@@H]1OCCCC[C@@H](C)Oc2ccc(NC(=O)c3ccccc3)cc2C(=O)N([C@H](C)CO)C[C@H]1C
inactive: [1] | [2] | [3] | [4]

N#C[C@@H]1[C@@H](c2ccccc2)[C@@H](CO)N1C(=O)Cc1ccccc1
inactive: [1] | [2] | [3] | [4]

CCC(=O)N(C)C[C@H]1Oc2cc(C#CC(C)(C)O)ccc2S(=O)(=O)N([C@@H](C)CO)C[C@@H]1C
inactive: [1] | [2] | [3] | [4]

C[C@@H]1CCCCO[C@H](CN(C)Cc2ccncc2)[C@@H](C)CN([C@H](C)CO)C(=O)c2cc(N(C)C)ccc2O1
inactive: [1] | [2] | [3] | [4]

Cc1cc(C)c(NC(=O)C2CCCN2CCO)c(C)c1 (stereo not given)
inactive: [1] | [2] | [3] | [4]

O=C(c1cccc(Br)c1)N1CCN(c2ccccn2)CC1
inactive: [1] | [2] | [3] | [4]

CC=Cc1ccc2n(c1=O)C[C@H]1[C@H](CO)[C@@H](C(=O)N3CCOCC3)N(CC3CC3)[C@@H]21 (mixture of isomers)
inactive: [1] | [2] | [3] | [4]

CC(C)NC(=O)Nc1ccc2c(c1)C(=O)N([C@@H](C)CO)C[C@@H](C)[C@@H](CN(C)S(=O)(=O)c1ccc(Cl)cc1)OCCCC[C@@H](C)O2
inactive: [1] | [2] | [3] | [4]

CCC(=O)N[C@H]1C=C[C@H](CC(=O)NCC2CCCCC2)O[C@@H]1CO
inactive: [1] | [2] | [3] | [4]

O=C(C[C@@H]1CC[C@H]2[C@@H](COC[C@H](O)CN2Cc2ccccc2F)O1)NC1CCC1
inactive: [1] | [2] | [3] | [4]

COc1ccc(CNC(=O)C[C@H]2CC[C@H]3[C@@H](COc4ccc(NC(=O)C5CC5)cc4C(=O)N3C)O2)cc1
inactive: [1] | [2] | [3] | [4]

CO[C@H]1CN(C)C(=O)c2ccc(NC(C)=O)cc2OC[C@H](C)N(C(=O)c2ccncc2)C[C@@H]1C
inactive: [1] | [2] | [3] | [4]

CO[C@H]1CN(C)C(=O)c2cc(NC(=O)Nc3cccc(F)c3)ccc2OC[C@H](C)N(C)C[C@H]1C
inactive: [1] | [2] | [3] | [4]

O=C([C@H]1[C@H](CO)[C@H]2Cn3c(cccc3=O)[C@@H]1N2Cc1cccc(Cl)c1)N1CCOCC1
inactive: [1] | [2] | [3] | [4]

CNC(=O)C[C@@H]1CC[C@@H]2[C@H](COC[C@H](O)CN2S(=O)(=O)c2cccc(Cl)c2)O1
inactive: [1] | [2] | [3] | [4]

O=C(Nc1ccccc1)N[C@@H]1CC[C@@H](CCNC(=O)c2ccccc2F)O[C@H]1CO
inactive: [1] | [2] | [3] | [4]

CN1[C@H](C(=O)N2CCc3ccccc3C2)[C@@H](CO)[C@@H]2Cn3c(ccc(-c4cccnc4)c3=O)[C@@H]21
inactive: [1] | [2] | [3] | [4]

COc1cccc(S(=O)(=O)N2C[C@@H](O)COC[C@H]3O[C@H](CC(=O)N4CCN(C)CC4)CC[C@@H]32)c1
inactive: [1] | [2] | [3] | [4]

CC1=C(C(=O)OCc2ccccc2)C(c2ccccc2)NC(=O)N1 (stereo not given)
inactive: [1] | [2] | [3] | [4]

C[C@H]1CN([C@@H](C)CO)C(=O)c2cc(NC(=O)Nc3ccc4c(c3)OCO4)ccc2O[C@@H]1CN(C)CC1CCCCC1
inactive: [1] | [2] | [3] | [4]

COC(=O)N(C)C[C@H]1OCc2cn(nn2)CCCC(=O)N([C@H](C)CO)C[C@@H]1C
inactive: [1] | [2] | [3] | [4]

COc1ccc(C2CC(c3cccs3)=NN2C(=O)c2ccc(Br)o2)cc1 (stereo not given)
inactive: [1] | [2] | [3] | [4]

CC(C)(C)SCCNC(=O)CN(c1ccc(F)cc1)S(=O)(=O)c1ccccc1
inactive: [1] | [2] | [3] | [4]

C[C@@H]1CN([C@@H](C)CO)C(=O)c2cccc(NS(=O)(=O)c3ccc(F)cc3)c2O[C@H]1CN(C)S(=O)(=O)c1ccc(Cl)cc1
inactive: [1] | [2] | [3] | [4]

C[C@H](CO)N1C[C@H](C)[C@H](CN(C)C(=O)Nc2ccc3c(c2)OCO3)Oc2ncc(-c3ccc(F)cc3)cc2C1=O
inactive: [1] | [2] | [3] | [4]
